The whole screen tested about 420,000 compounds, of which about 50,000 (12%) were called active. Roughly 26% stayed inconclusive and do not appear here. Shown is part of a subset that was picked to be rich in actives. Where a call stands in place of a potency, no number is given. Values without a mark were called inactive. Calls follow the shape of the dose curve; as a rule, active = well fitted inhibition curve with a large enough effect; inconclusive = small, poorly fitted or top-dose-only effect; inactive = flat fitted curve, though single readings scatter.
Assay: qHTS for Inhibitors of human tyrosyl-DNA phosphodiesterase 1 (TDP1): qHTS in cells in presence of CPT; also: nearly all actives have a fitted effect of over 55% in size
Conditions: chicken DT40 Tdp1-/-;hTDP1 cells + 20 nM CPT, ATP luminescence, 48 h; series mostly up to 46.2 µM
Outline: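 Chicken DT40 Tdp1-/- cells complemented with human TDP1, 400 cells/well, exposed to compounds plus 20 nM camptothecin for at least 48 h at 37 C; viability read as ATP content by CellTiter-Glo luminescence.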
Potency is read from the fitted curve at half-maximal effect.

Structure (SMILES)	Potency	activity change, negative = growth inhibition
CCOC(=O)CC(=O)CSc1nc(-c2ccccc2)cc(-c2ccc(Cl)cc2)c1C#N	inactive	
COc1cccc(C(=O)CC(=O)C(=O)Nc2ccc([N+](=O)[O-])cc2C)c1	23.1 µM (active)	
CCCCn1nc(C(=O)N2CCc3ccccc32)c2ccccc2c1=O	18.4 µM (active)	
c1csc(-c2cn3c(n2)SCC3)c1	inactive	
O=[N+]([O-])c1cccc(C=NN=Cc2ccccc2O)c1	inactive	
Cc1c(C(=O)OCC(=O)N2CCCC2=O)oc2ccccc12	inactive	
O=C(NC1CCCC1)C(c1c(F)cccc1Cl)N(C(=O)c1csnn1)C1CC1 (stereo not given)	inactive	
OCC[C@H]1C[C@H](O)[C@@H](O)[C@]2(Cc3ccccc3CO2)O1	inactive	
CN(C)N1C(N)=C(C#N)C(c2ccc(Br)cc2)C2=C1CCCC2=O (stereo not given)	inactive	
CCn1c(N)c(Br)c(=O)[nH]c1=O	inactive	
COc1cc(-c2noc(-c3ccc(N4CCCC4)c([N+](=O)[O-])c3)n2)cc(OC)c1OC	inactive	
CCc1ccccc1OCCSc1nc(-c2cccs2)nc2cc(=O)[nH]n12	inactive	
Cc1ccc(CNC(=O)CCNS(=O)(=O)c2ccc3c(c2)oc(=O)n3C)cc1	inactive	
COc1ccc(Nc2cc(C)nc(-n3nc(C)cc3C)n2)cc1	0.517 µM (active)	
Cc1ccc(S(=O)(=O)c2cc3c(=O)n4cccc(C)c4nc3n(CCc3ccccc3)c2=N)cc1C	inactive	
CC(=O)c1nn(-c2ccc(OC(F)(F)F)cc2)nc1Nc1ccccc1	inactive	
Cc1cnc(CNc2nc(-c3cccnc3)nc3ccccc23)cn1	inactive	
O=C1CN(C(=O)Nc2ccccc2C(F)(F)F)C(c2ccccc2)c2c(sc3c2CCCC3)N1 (stereo not given)	20.6 µM (active)	
O=C(CN1CCOCC1)Nc1cccc([N+](=O)[O-])c1	inactive	
O=C(O)Cc1ccc(NCc2ccccc2Cl)cc1	inactive	
COc1ccc(-c2cc(=O)c3c(O)cc(O[C@@H]4O[C@H](CO[C@@H]5O[C@@H](C)[C@H](O)[C@@H](O)[C@H]5O)[C@@H](O)[C@H](O)[C@H]4O)cc3o2)cc1O	inactive	
COc1ccc(C(=O)NCC2CCCCC2)cc1S(=O)(=O)N1CCCC1	inactive	
O=C(Nc1ccc([N+](=O)[O-])cc1)c1cnn2c1NC(=C1CC1)C=C2C(F)F	inactive	
COc1ccc2oc(=O)c(C(=O)NCc3ccccn3)cc2c1	inactive	
COc1cccc(C2C(C(=O)Nc3ccc(C)cc3C)=C(C)Nc3c(C(=O)Nc4ccccc4)cnn32)c1 (stereo not given)	inactive	

Structure (SMILES)	Potency	activity change, negative = growth inhibition
Cc1cccc(C)c1NC(=O)CNC(=O)c1ccc2c(c1)OCCO2	inactive	
Cc1ccc(CN2CCNC(=O)C2CC(=O)NCc2csc(C(C)C)n2)cc1 (stereo not given)	inactive	
Cc1ccc(NS(=O)(=O)c2c(C)[nH]c(C)c2C(=O)N2CCCCC2)c(C)c1	inactive	
COc1ccc(NC(C)=O)cc1NC(=O)CN1CCN(c2ccccn2)CC1	inactive	
CN=C(NC#N)NCCSCc1nc[nH]c1C	inactive	
Cc1ccc(S(=O)(=O)c2cn(Cc3ccccc3)c3cc(N4CCCC4)c(F)cc3c2=O)c(C)c1	20.6 µM (active)	
CCCCC(O)(CCCC)C(=O)NN(C(=O)CCl)c1ccccc1	14.6 µM (active)	
CCC(C)N(c1ccc(/C=C/c2ccnc3ccccc23)cc1)C(C)CC (stereo not given)	7.08 µM (active)	
CCCc1cc(=O)[nH]c2nnc(SCC(=O)Nc3nnc(SCC)s3)n12	inactive	
O=C(NCc1ccc2c(c1)OCO2)c1cc(F)c(F)cc1Cl	inactive	
COc1ccc(CCNC(=O)Cn2c(=O)n(CC3CCCO3)c(=O)c3ccccc32)cc1OC (stereo not given)	inactive	
COC(=O)Cc1ccc(OCC(=O)Nc2ccc(OC(F)(F)F)cc2)cc1	inactive	
CCC1(c2ccccc2)NC(=O)N(CC(=O)c2ccc3c(c2)OCO3)C1=O (stereo not given)	inactive	
Cc1cc(=O)oc2ccc(OCC(=O)O)cc12	inactive	
CCn1ncc(CNC(=O)C2(C)CC2(Br)Br)c1C (stereo not given)	inactive	
C=CCNc1scc(-c2ccccc2)[n+]1CC=C	inactive	
N#C[C@]1(S(=O)(=O)c2ccccc2)C[C@@H]2ON=C(c3cccc(Br)c3)[C@@H]2C1	9.2 µM (active)	
COc1cccc(-n2c(=O)c3c(C)c(C(=O)N(C)C)sc3n(CC(=O)NCCc3ccc(OC)c(OC)c3)c2=O)c1	inactive	
COc1ccccc1C(C)NC(=O)Cc1ccsc1 (stereo not given)	inactive	
CSc1nc(-c2ccc(F)cc2)nc2c1Cc1c(CO)cnc(C)c1O2	inactive	
Cc1noc(C)c1C(=O)N1CCC1(C)C(=O)NS(=O)(=O)c1ccc(C#N)cc1 (stereo not given)	inactive	
COc1cccc(C(=O)Nc2ccc(N3CCN(C(=O)c4ccco4)CC3)cc2)c1	14.6 µM (active)	
CCN(CC)CCNC(=O)CN1N=C(c2ccc(OC)cc2)CCC1=O	inactive	
COc1cc(OC)cc(-c2nc3nc(C)c(CCC(=O)Nc4ccc(C)cc4)c(C)n3n2)c1	inactive	
CC(C)(C)C(=O)Nc1ccc(-c2cn3cccnc3n2)cc1	inactive	

Structure (SMILES)	Potency	activity change, negative = growth inhibition
Cc1ccc(S(=O)(=O)N2CCOCC2)cc1C(=O)OC1CCCCC1=O (stereo not given)	inactive	
Nc1ccc2nn(-c3ccc(Cl)cc3)nc2c1	6.51 µM (active)	
CC(=O)N1CCCc2cc(S(=O)(=O)N3CCCC(C(=O)NCc4ccc(Cl)cc4)C3)ccc21 (stereo not given)	18.4 µM (active)	
Cc1cc(-c2ccnc(-n3ncc(C(=O)NC(C)(C)CO)c3C3CC3)n2)c(C)s1		3.64% [at 9.04 µM]
CC1CCC(NC(=O)C2c3ccccc3C(=O)N2Cc2ccc3c(c2)OCO3)CC1 (stereo not given)	inactive	
Cn1nccc1NS(=O)(=O)c1ccc(F)cc1	inactive	
CC(C)=CCc1c(O)c(CC=C(C)C)c2occ(-c3ccc(O)cc3)c(=O)c2c1O	18.4 µM (active)	
Cc1cc(C(C)(C)C)n2nc(C)c(-c3ccccc3)c2n1	inactive	
CC(=O)Nc1ccc(NC(=O)CSc2ncnc3c2cnn3Cc2ccccc2)cc1	inactive	
CCC(C)C(N=C1NS(=O)(=O)c2ccccc21)C(=O)N1CCC(C)CC1 (stereo not given)	inactive	
CCc1cc2c(cc3c(=O)n(CC(=O)NCCc4ccc(OC)c(OC)c4)ncn32)s1	inactive	
O=C(CCc1ccc(O)cc1)NN=Cc1cc(Br)ccc1O	8.2 µM (active)	
Nc1nc2cc(Cl)ccc2n1N	inactive	
O=C(NNC(=O)c1cnccc1C(F)(F)F)c1ccc(Cl)cc1	inactive	
CN(C)C(=O)CCc1ccc2c3c([nH]c2c1)[C@]1(CCc2ccccc2)[C@@H](C(=O)N2CCCCC2)C[C@H](CC(=O)NCCC2=CCCCC2)C(=O)N1CC3	8.2 µM (active)	
COc1cc(NS(=O)(=O)c2ccc(N/C=C(\C=O)c3nc4cc(Cl)ccc4o3)cc2)nc(OC)n1	inactive	
CCC(=O)Nc1ccc(-c2ccc(N3CCCCC3)nn2)cc1	inactive	
Cc1ccc(-c2csc(-c3cc(C)on3)n2)cc1	inactive	
Cc1ccccc1OCC(=O)Nc1ccc2c(c1)ncn2C	inactive	
COc1cc(C(=O)Nc2ccc(-n3c(C)nc4ccccc4c3=O)cc2)cc(OC)c1OC	16.4 µM (active)	
COc1ccc(-c2nn(CC(=O)NC3CCCC3)c3c2cnc2ccc(F)cc23)cc1	inactive	
O=C(Cc1ccc(S(=O)(=O)N2CCOCC2)s1)NCCOc1ccccc1F	inactive	
COc1ccc(C(=O)Nc2cccc(/C=C(/CCC(=O)O)c3nc4ccccc4s3)c2)cc1	inactive	
COc1ccc(C2NC(=O)N(C)C3=C2C(=O)N(c2ccc(C(=O)O)cc2)C3)cc1 (stereo not given)	inactive	
CNc1ccc([N+](=O)[O-])cc1C(=O)O	inactive	

Structure (SMILES)	Potency	activity change, negative = growth inhibition
C#CCN(N(C)c1ncc(C(F)(F)F)cc1Cl)S(=O)(=O)c1ccc2ccccc2c1	inactive	
O=C1CC(c2c(F)cccc2Cl)C(n2cncn2)C(O)=C1C1NCCc2ccccc21 (stereo not given)	inactive	
CSCCC(NC(=O)c1ccco1)C(=O)Nc1cc(C)ccn1 (stereo not given)	inactive	
CCOC(CNC(=O)C(=O)NCC(c1ccco1)N1CCN(c2ccc(OC)cc2)CC1)OCC (stereo not given)	inactive	
CCC(=O)Nc1ccc(C(=O)NNC(=O)c2ccc(Cl)cc2)cc1	inactive	
O=C(/C=C/c1cccc([N+](=O)[O-])c1)OCC(=O)N1CCOCC1	inactive	
COc1ccc(-c2ocnc2C(=O)Nc2ccc3c(c2)CCC3)cc1	inactive	
O=C(COc1cccc(Cl)c1)NCc1ccccc1	inactive	
CC1Cc2[nH][nH]c(=O)c2C(C2CC2)O1 (stereo not given)	inactive	
COC(=O)c1ccc(NC(=O)C23CC4CC(C2)CC(n2cnc(Cl)n2)(C4)C3)cc1	20.6 µM (active)	
COc1ccc(C(=O)NC(=S)N2CCCCC2c2cccnc2)cc1OC (stereo not given)	inactive	
Cc1cc(/C=N/Nc2ccc([N+](=O)[O-])cn2)c(C)n1-c1cccc(C(=O)O)c1	inactive	
COc1ccc(C(=O)NC(C)Cn2nc(C)cc2C)cc1OC1CCN(C(C)=O)CC1 (stereo not given)	inactive	
COC(=O)c1ccc(C(=O)OC)c(NC(=S)N2CCN(c3ccc(F)cc3)CC2)c1	inactive	
CCOc1cccc(OCCCOc2cccc3cccnc23)c1	inactive	
CCOC(=O)c1c(C)[nH]c(CCC(=O)NCCCN2CCN(c3cccc(Cl)c3)CC2)c1C	13 µM (active)	
Cc1cc(C2=NNC(=Nc3ccc(S(=O)(=O)N4CCOCC4)cc3)SC2)c(C)n1CC1CCCO1 (stereo not given)	5.17 µM (active)	
Cc1[nH]c(C)c(S(=O)(=O)N2CCN(c3cccc(C(F)(F)F)c3)CC2)c1C(=O)N1CCCC1	18.4 µM (active)	
O=C(N=C1SC2CS(=O)(=O)CC2N1c1ccccc1)c1ccccc1 (stereo not given)	inactive	
Cc1ccn2c(=O)nc(SCC(=O)NCc3ccc(F)cc3)nc2c1	inactive	
O=C1C2C3C=CC(C3)C2C(=O)N1c1ncc([N+](=O)[O-])s1 (stereo not given)	inactive	
CCc1nc2c(cnn2-c2ccc(C)cc2)c(=O)n1-c1ccc(C)cc1	inactive	
COc1cc(C=NNC(=O)c2cccnc2)ccc1OC(=O)c1ccccc1F	inactive	
O=C1Nc2ccccc2NC(c2ccc3c(c2)OCO3)=C1N(Cc1ccc(F)cc1)C(=O)c1ccco1	16.4 µM (active)	
CC(C)c1cc(C(=O)N/N=C/C(Br)=C/c2ccccc2)n[nH]1	2.31 µM (active)	

Reference: PubChem BioAssay AID686979 (National Center for Advancing Translational Sciences (NCATS), 2013)
